# Assay results as given in article PMC7862700, “An all-to-all approach to the identification of sequence-specific readers for epigenetic DNA modifications on cytosine”.
# How the values were obtained:
# Assay in all cases: DAPPL (digital affinity profiling via proximity ligation, sequencing); 10 mM Tris-HCl pH 7.5, 50 mM NaCl, 1 mM DTT, 4% glycerol, room temperature, 30 min; GST-TFs on glutathione beads, 16-mer random dsDNA library, 0.1% formaldehyde crosslink after washing; high values mean tight binding
# [1] = target: T1, FLI1 (Homo sapiens, UniProt Q01543 1-452); settings: protein: recombinant; tags: N-terminal GST; dsDNA, one strand shown
# T1 sequence: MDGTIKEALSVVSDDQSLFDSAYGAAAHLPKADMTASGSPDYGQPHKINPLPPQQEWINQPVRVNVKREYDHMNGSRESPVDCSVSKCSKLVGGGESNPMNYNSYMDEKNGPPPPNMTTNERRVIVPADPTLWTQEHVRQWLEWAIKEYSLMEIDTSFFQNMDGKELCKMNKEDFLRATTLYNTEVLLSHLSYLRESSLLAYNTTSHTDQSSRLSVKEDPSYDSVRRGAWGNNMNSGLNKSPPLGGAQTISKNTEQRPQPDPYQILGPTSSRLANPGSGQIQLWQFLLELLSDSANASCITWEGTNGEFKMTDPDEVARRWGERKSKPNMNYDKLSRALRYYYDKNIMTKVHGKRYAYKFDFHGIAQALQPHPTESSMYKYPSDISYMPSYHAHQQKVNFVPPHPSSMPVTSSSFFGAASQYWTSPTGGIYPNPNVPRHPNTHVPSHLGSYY
# Summary of the method: (§1)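 A tag-only sample was pooled with DNA-barcoded human transcription factors that had been expressed in yeast as GST fusions and captured on glutathione beads. The pools were incubated for 30 min at room temperature with 200 nmole of a random double-stranded 16-mer DNA library in Tris/NaCl/DTT/glycerol buffer, then washed, crosslinked with 0.1% formaldehyde, proximity-ligated (BsaI/T4 ligase, 1 h, 37 °C), PCR-amplified and sequenced on an Illumina NextSeq500. Binding signal is each hexamer's read frequency for a factor divided by its frequency for the tag-only sample.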
# [2] = target: T2, ELK1 (Homo sapiens, UniProt P19419 1-428); settings: protein: recombinant; tags: N-terminal GST; dsDNA, one strand shown
# T2 sequence: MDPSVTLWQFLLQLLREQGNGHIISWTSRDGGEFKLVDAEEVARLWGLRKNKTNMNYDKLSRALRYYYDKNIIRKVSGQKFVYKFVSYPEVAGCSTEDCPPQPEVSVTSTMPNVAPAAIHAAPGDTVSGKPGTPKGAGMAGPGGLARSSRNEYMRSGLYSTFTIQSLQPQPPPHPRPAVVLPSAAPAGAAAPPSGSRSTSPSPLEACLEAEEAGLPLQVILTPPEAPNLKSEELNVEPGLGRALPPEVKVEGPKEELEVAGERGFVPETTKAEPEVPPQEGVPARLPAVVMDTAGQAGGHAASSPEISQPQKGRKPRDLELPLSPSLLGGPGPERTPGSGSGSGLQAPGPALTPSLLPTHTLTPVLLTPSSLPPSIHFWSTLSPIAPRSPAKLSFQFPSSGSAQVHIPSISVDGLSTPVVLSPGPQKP
# Summary of the method: as §1
# [3] = target: T3, GABPA (Homo sapiens, UniProt Q06546 1-454); settings: protein: recombinant; tags: N-terminal GST; dsDNA, one strand shown
# T3 sequence: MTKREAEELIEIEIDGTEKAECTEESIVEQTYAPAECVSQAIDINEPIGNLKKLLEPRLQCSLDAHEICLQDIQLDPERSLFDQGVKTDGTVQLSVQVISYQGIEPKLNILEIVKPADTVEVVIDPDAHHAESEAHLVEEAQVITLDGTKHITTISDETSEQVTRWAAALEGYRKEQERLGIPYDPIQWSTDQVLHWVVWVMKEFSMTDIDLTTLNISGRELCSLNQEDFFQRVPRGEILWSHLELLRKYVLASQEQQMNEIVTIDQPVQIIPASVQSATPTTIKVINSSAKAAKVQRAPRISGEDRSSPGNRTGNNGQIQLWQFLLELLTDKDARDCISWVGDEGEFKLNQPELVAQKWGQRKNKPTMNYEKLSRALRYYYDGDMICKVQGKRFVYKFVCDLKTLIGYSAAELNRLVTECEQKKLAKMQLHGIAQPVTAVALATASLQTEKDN
# Summary of the method: as §1
# [4] = target: T4, ERG (Homo sapiens, UniProt P11308 1-479); settings: protein: recombinant; tags: N-terminal GST; dsDNA, one strand shown
# T4 sequence: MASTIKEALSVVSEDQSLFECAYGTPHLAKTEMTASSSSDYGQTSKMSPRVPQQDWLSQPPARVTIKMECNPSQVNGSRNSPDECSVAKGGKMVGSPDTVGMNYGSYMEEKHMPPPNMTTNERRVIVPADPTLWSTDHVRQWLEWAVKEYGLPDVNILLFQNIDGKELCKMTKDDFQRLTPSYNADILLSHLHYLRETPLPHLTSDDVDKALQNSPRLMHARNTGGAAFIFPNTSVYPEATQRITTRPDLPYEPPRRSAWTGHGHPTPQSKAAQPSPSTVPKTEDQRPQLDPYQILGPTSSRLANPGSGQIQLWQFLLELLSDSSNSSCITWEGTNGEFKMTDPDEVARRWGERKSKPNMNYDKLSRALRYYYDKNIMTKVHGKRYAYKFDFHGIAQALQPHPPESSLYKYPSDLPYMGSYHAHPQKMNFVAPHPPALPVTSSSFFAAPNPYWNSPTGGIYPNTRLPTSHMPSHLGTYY
# Summary of the method: as §1
# [5] = target: ELF1 (Homo sapiens, UniProt P32519 1-619); settings: protein: recombinant; tags: N-terminal GST; dsDNA, one strand shown
# ELF1, sequence (P32519 whole entry): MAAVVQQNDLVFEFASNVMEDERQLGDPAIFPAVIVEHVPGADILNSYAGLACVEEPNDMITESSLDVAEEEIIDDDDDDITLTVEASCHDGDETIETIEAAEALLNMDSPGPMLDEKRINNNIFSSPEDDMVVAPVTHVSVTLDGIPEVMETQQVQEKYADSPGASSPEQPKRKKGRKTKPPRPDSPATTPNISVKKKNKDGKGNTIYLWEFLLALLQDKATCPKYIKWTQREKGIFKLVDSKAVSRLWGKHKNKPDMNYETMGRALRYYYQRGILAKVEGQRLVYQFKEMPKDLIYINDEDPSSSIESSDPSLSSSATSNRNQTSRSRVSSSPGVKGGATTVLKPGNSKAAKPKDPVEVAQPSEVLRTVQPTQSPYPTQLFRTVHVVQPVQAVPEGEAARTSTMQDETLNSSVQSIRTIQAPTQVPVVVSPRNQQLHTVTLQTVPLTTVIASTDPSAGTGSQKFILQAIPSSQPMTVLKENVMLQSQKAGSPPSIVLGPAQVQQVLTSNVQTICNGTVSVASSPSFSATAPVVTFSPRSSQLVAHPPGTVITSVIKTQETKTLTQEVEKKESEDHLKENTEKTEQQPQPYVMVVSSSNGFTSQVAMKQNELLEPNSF
# Summary of the method: as §1
# [6] = target: T5, EHF (Homo sapiens, UniProt Q9NZC4 1-300); settings: protein: recombinant; tags: N-terminal GST; dsDNA, one strand shown
# T5 sequence: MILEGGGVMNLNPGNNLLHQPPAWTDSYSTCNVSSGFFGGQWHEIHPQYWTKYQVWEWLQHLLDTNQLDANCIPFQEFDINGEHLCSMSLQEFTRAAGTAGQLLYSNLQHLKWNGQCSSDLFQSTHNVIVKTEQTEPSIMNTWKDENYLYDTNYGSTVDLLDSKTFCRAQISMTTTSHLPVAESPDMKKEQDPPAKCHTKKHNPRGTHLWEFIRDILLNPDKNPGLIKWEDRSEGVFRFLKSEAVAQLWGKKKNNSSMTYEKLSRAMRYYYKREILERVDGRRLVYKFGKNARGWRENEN
# Summary of the method: as §1
# [7] = target: SPI1 (Homo sapiens, UniProt P17947 1-270); settings: protein: recombinant; tags: N-terminal GST; dsDNA, one strand shown
# Summary of the method: as §1
# [8] = target: SPIB (Homo sapiens, UniProt Q01892 1-262); settings: protein: recombinant; tags: N-terminal GST; dsDNA, one strand shown
# SPIB, sequence (Q01892 whole entry): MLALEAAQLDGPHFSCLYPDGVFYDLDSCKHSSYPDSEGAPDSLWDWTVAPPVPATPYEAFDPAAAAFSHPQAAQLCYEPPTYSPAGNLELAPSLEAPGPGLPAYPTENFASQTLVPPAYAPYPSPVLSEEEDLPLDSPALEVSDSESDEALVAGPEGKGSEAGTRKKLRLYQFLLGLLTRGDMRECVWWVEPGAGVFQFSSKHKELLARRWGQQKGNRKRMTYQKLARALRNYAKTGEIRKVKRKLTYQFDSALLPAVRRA
# Summary of the method: as §1
# [9] = target: T6, ELK3 (Homo sapiens, UniProt P41970 1-407); settings: protein: recombinant; tags: N-terminal GST; dsDNA, one strand shown
# T6 sequence: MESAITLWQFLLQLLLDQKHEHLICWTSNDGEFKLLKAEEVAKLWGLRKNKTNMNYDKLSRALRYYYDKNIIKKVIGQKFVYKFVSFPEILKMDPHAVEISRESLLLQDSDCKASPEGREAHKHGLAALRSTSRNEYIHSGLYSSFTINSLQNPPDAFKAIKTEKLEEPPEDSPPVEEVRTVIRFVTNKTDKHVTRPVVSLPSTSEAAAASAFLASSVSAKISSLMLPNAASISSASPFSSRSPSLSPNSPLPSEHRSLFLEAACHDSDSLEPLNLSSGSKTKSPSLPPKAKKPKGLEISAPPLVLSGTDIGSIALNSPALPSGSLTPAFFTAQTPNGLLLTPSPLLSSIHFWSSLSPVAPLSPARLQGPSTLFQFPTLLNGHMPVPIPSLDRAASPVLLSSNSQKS
# Summary of the method: as §1
# [10] = target: T7, FEV (Homo sapiens, UniProt Q99581 1-238); settings: protein: recombinant; tags: N-terminal GST; dsDNA, one strand shown
# T7 sequence: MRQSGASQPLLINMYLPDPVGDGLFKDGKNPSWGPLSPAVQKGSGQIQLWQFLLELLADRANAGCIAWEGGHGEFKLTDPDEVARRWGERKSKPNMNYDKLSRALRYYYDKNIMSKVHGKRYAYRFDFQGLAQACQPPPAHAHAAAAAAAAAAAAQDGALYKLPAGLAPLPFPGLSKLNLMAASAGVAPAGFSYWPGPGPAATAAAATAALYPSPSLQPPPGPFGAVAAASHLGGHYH
# Summary of the method: as §1
# [11] = target: ETV5 (Homo sapiens, UniProt P41161 1-510); settings: protein: recombinant; tags: N-terminal GST; dsDNA, one strand shown
# ETV5, sequence (P41161 whole entry): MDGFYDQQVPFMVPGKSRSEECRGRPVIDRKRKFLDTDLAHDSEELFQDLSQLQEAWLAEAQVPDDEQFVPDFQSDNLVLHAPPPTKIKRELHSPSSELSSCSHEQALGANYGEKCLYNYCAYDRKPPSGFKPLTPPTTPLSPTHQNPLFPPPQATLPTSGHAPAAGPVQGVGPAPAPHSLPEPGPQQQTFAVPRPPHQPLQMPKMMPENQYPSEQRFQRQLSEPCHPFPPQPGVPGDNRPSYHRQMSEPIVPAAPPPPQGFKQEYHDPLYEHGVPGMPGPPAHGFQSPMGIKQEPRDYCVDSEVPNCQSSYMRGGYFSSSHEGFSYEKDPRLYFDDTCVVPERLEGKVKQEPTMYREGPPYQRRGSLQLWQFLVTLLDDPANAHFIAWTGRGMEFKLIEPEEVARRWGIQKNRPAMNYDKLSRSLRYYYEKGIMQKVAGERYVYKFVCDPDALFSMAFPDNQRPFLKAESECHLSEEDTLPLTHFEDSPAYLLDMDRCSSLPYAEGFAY
# Summary of the method: as §1
# [12] = target: HSF1 (Homo sapiens, UniProt Q00613 1-529); settings: protein: recombinant; tags: N-terminal GST; chain copies: 3; dsDNA, one strand shown
# HSF1, sequence (Q00613 whole entry): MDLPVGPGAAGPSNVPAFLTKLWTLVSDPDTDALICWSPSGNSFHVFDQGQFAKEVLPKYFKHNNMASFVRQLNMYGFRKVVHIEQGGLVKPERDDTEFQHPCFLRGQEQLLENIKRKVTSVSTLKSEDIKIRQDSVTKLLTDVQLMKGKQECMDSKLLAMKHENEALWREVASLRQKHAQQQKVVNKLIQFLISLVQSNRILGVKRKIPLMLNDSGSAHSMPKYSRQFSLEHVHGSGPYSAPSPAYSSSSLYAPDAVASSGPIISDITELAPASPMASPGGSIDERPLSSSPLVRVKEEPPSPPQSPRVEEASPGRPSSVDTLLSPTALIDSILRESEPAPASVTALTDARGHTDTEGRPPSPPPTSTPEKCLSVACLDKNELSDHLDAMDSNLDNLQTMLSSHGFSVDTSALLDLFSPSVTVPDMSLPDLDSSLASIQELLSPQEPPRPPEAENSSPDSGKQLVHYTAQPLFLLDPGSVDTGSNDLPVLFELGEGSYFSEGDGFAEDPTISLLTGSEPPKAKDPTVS
# Summary of the method: as §1
# [13] = target: T8, SPIC (Homo sapiens, UniProt Q8N5J4 1-248); settings: protein: recombinant; tags: N-terminal GST; dsDNA, one strand shown
# T8 sequence: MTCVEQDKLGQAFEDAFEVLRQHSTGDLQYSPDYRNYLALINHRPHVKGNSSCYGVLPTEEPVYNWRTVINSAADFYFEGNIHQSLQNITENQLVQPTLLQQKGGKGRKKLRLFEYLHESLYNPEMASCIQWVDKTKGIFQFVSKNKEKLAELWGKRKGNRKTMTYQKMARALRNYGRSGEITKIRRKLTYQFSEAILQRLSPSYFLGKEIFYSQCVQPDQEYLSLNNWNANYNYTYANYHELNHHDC
# Summary of the method: as §1
# [14] = target: ELF4 (Homo sapiens, UniProt Q99607 1-663); settings: protein: recombinant; tags: N-terminal GST; dsDNA, one strand shown
# ELF4, sequence (Q99607 whole entry): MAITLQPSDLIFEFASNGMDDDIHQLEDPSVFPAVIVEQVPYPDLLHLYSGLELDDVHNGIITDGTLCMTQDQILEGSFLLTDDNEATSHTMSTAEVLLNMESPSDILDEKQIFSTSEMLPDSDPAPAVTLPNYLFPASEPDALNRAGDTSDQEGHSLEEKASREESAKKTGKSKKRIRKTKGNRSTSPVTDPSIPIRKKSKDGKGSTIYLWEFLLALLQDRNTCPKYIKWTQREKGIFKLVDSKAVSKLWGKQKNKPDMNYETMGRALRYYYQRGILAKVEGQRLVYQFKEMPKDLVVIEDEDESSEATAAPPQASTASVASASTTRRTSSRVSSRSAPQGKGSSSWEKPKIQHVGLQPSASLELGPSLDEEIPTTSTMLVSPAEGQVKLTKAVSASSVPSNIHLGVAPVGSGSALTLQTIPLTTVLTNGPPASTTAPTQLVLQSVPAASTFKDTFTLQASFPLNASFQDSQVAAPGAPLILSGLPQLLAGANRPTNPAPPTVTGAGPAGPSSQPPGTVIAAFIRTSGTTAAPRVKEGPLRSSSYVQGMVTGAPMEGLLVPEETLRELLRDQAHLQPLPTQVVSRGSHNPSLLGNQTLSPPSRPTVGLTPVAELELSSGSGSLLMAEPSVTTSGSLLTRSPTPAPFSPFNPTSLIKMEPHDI
# Summary of the method: as §1
# [15] = target: T9, ELK4 (Homo sapiens, UniProt P28324-2 1-405); settings: protein: recombinant; tags: N-terminal GST; dsDNA, one strand shown
# T9 sequence: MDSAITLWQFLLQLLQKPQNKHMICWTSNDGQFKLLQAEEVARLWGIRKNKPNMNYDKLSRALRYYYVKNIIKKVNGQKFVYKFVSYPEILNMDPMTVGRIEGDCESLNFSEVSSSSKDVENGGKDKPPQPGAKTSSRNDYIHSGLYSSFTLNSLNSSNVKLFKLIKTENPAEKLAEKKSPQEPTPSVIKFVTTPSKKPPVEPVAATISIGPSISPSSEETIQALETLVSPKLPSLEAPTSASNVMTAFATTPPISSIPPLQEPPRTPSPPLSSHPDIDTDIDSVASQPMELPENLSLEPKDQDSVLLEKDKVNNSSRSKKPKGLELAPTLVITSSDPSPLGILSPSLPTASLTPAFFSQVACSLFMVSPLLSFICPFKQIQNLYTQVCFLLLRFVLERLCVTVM
# Summary of the method: as §1
# [16] = target: T10, ETV2 (Homo sapiens, UniProt O00321 1-342); settings: protein: recombinant; tags: N-terminal GST; dsDNA, one strand shown
# T10 sequence: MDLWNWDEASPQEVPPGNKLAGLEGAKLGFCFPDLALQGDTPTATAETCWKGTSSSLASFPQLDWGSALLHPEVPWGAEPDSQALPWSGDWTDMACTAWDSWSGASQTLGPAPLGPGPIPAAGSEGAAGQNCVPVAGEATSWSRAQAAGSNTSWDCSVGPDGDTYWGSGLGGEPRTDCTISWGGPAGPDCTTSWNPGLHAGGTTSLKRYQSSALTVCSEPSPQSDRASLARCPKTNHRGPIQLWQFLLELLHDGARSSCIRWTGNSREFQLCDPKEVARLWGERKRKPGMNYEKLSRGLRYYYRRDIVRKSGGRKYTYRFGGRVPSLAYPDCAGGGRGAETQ
# Summary of the method: as §1
# [17] = target: T11, ELF3 (Homo sapiens, UniProt P78545 1-371); settings: protein: recombinant; tags: N-terminal GST; dsDNA, one strand shown
# T11 sequence: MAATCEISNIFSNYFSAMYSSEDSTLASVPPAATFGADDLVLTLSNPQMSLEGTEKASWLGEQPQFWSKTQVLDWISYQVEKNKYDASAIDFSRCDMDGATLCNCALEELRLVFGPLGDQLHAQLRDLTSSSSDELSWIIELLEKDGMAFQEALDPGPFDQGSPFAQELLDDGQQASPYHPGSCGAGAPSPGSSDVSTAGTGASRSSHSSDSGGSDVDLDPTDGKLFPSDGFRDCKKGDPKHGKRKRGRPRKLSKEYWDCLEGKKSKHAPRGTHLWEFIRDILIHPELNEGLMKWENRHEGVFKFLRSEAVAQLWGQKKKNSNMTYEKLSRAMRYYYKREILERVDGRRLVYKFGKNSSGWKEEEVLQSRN
# Summary of the method: as §1
# [18] = target: CRX (Homo sapiens, UniProt O43186 1-299); settings: protein: recombinant; tags: N-terminal GST; dsDNA, one strand shown
# CRX, sequence (O43186 whole entry): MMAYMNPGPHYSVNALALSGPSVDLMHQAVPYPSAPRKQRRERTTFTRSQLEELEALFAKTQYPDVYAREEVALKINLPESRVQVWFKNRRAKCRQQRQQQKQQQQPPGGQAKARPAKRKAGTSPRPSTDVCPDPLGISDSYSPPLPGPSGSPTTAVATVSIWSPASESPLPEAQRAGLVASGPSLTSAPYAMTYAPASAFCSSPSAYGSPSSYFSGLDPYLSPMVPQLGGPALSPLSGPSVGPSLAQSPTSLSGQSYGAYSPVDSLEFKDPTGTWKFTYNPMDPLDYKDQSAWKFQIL
# Summary of the method: as §1
# [19] = target: ETV1 (Homo sapiens, UniProt P50549 1-477); settings: protein: recombinant; tags: N-terminal GST; dsDNA, one strand shown
# ETV1, sequence (P50549 whole entry): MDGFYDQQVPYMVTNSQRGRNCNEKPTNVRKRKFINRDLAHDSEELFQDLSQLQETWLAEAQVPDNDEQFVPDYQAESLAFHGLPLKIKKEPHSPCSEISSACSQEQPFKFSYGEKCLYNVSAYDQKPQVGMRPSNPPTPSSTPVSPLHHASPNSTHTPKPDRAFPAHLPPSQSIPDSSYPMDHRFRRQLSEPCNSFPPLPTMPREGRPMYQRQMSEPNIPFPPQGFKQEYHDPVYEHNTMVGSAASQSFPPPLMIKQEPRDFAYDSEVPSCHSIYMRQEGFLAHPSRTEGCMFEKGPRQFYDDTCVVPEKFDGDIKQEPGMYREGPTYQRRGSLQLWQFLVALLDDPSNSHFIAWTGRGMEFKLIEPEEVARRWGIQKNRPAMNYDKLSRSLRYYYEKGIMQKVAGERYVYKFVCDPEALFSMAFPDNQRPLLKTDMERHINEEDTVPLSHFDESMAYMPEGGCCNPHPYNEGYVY
# Summary of the method: as §1
sequence,measurement,setting,value
ACTTGT,binding signal,[1],"1.27 fold enrichment (6-mer frequency, TF over GST control)"
same,binding signal,[2],"1.35 fold enrichment (6-mer frequency, TF over GST control)"
same,binding signal,[3],"1.29 fold enrichment (6-mer frequency, TF over GST control)"
same,binding signal,[4],"1.15 fold enrichment (6-mer frequency, TF over GST control)"
same,binding signal,[5],"1.29 fold enrichment (6-mer frequency, TF over GST control)"
same,binding signal,[6],"1.31 fold enrichment (6-mer frequency, TF over GST control)"
same,binding signal,[7],"1.3 fold enrichment (6-mer frequency, TF over GST control)"
same,binding signal,[8],"1.45 fold enrichment (6-mer frequency, TF over GST control)"
same,binding signal,[9],"1.31 fold enrichment (6-mer frequency, TF over GST control)"
same,binding signal,[10],"1.28 fold enrichment (6-mer frequency, TF over GST control)"
same,binding signal,[11],"1.21 fold enrichment (6-mer frequency, TF over GST control)"
same,binding signal,[12],"1.12 fold enrichment (6-mer frequency, TF over GST control)"
same,binding signal,[13],"1.08 fold enrichment (6-mer frequency, TF over GST control)"
same,binding signal,[14],"1.37 fold enrichment (6-mer frequency, TF over GST control)"
same,binding signal,[15],"1.36 fold enrichment (6-mer frequency, TF over GST control)"
same,binding signal,[16],"1.31 fold enrichment (6-mer frequency, TF over GST control)"
same,binding signal,[17],"1.16 fold enrichment (6-mer frequency, TF over GST control)"
same,binding signal,[18],"1.1 fold enrichment (6-mer frequency, TF over GST control)"
same,binding signal,[19],"1.29 fold enrichment (6-mer frequency, TF over GST control)"
